Source: PubChem BioAssay
JMJD2A Tudor: inhibitors of human JMJD2A Tudor domain. O75164. AlphaScreen JMJD2A-Tudor / H3K4me3 peptide binding. Potency, µM (series often up to 114 µM), usual class: inhibitors. actives 4.4% (n = 390,000); further: nearly all actives have a fitted effect of over 50% in size
BAZ2B inh: inhibitors of human BAZ2B bromodomain | AlphaScreen BAZ2B-H3K14Ac peptide displacement | Potency, µM (titrated, usually from 114 µM), actives largely listed as inhibitors | actives 4.4% (n = 360,000) | AID 504333; further: nearly all actives have a fitted effect of over 60% in size
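Protein-peptide AlphaScreen: BAZ2B 50 nM, b-H3K14Ac 50 nM, 1x PBS pH 7.4 + 0.01% Tween-20. Preincubation 30 min RT; cpd 30 min RT (top 110 uM); beads 20 min RT, light-protected.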
CtBP-E1A blk: CtBP/E1A binding inhibition; AlphaScreen GST-E1A/His-CtBP binding, 1536-well; active compounds read low; activity change, % (test concentration not listed); actives 0.49% (n = 340,000); AID 651724; in the data active means activity change below about -65%; inconclusive means mostly about -30% to -63%
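In 5 uL wells, 23 nL compound meets equimolar GST-E1A and His-CtBP (5X stock 125 nM each) for 2 h, 37 °C. Beads (5X, 50 ug/mL) then 1 h, 37 °C, dark.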
Six1-Eya2 inh: Six1/Eya2 interaction inhibition. activity change, % (concentration not given with the values). AID 651725. actives 0.56% (n = 360,000). AlphaScreen GST-Six1/His-Eya2 binding, biochemical; active compounds read low; in the data active means activity change below about -65%; inconclusive means mostly about -30% to -63%
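AlphaScreen luminescence read after one hour at 37 °C in darkness. Pin-transferred compounds met GST-Six1 and His-Eya2 protein (5X stock 250 nM/500 nM) plus glutathione donor and Ni-chelate acceptor beads (5X, 50 ug/mL).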
G9a inh: inhibitors of human histone lysine methyltransferase G9a; Q96KQ7; G9a H3K9 monomethylation, AlphaScreen, 2 h; Potency, µM (highest dose often 102 µM), hits mostly inhibitors; actives 8.8% (n = 350,000); AID 504332; further: nearly all actives have a fitted effect of over 75% in size
Target sequence (Q96KQ7 913-1193 limits assumed): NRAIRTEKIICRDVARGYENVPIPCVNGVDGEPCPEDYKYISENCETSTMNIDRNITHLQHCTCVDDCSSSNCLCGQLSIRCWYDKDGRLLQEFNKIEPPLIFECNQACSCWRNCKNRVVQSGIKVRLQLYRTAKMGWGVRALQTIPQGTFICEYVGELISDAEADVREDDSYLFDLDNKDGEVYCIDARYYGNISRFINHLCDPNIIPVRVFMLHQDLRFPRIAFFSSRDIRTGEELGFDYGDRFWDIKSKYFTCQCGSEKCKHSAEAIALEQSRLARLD
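Quantitative HTS format: methyltransferase activity on a biotin-tagged H3K9 peptide is measured by AlphaScreen, using a rabbit anti-monomethyl-H3K9 antibody with streptavidin donor and anti-IgG acceptor beads. Final levels are 20 nM enzyme, 500 nM peptide, 20 uM SAM; 2 h RT.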
HP1b chromo inh: inhibitors of HP1-beta chromodomain binding to methylated histone tails; P83916; AlphaScreen HP1-beta / biotin-H3K9me3 peptide binding; Potency, µM (doses to about 114 µM), most hits filed as inhibitors; actives 0.56% (n = 390,000); further: nearly all actives have a fitted effect of over 70% in size
Target sequence (P83916 whole entry, looked up): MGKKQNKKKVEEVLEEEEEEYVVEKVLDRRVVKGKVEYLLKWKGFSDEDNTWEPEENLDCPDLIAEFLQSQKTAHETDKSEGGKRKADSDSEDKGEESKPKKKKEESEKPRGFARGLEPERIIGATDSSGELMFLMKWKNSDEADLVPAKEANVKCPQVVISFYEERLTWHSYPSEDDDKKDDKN
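AlphaScreen: HP1-beta (50 nM) preformed 30 min with biotin-H3(1-18)K9me3 peptide (50 nM) in PBS pH 7.4, 0.01% Tween-20. Compound added for 30 min at RT, then streptavidin donor/nickel chelate acceptor beads (10 ug/mL) for 30 min.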
Large screens that a line does not name were inactive. In the library only some 10% were active in any assay of this set; here they are far more common. Unless noted, the call rests on the fitted dose curve; in most records, active means well fitted inhibition curve with a large enough effect; inconclusive means small, poorly fitted or top-dose-only effect; inactive means no such curve, though single readings can be large or run the other way.

N#CC(=C1CCCC1)c1nc(-c2ccccc2)cs1	G9a inh inconclusive
O=C(O)C1Cc2ccccc2CN1C(=O)COc1ccc(Cl)cc1 (stereo not drawn)	G9a inh 45µM
Nc1ccc2nc(-c3ccccn3)[nH]c2c1	JMJD2A Tudor inconclusive, BAZ2B inh 44.7µM, CtBP-E1A blk -70.3, Six1-Eya2 inh -75.2, G9a inh inconclusive
O=[N+]([O-])c1ccc(N2CCN(c3ccccc3F)CC2)c(S(=O)(=O)N2CCOCC2)c1	JMJD2A Tudor inconclusive, G9a inh 20µM
Cc1cccc(-n2c(SCC(=O)N3CC(=O)Nc4ccccc43)nc3ccccc3c2=O)c1C	G9a inh 44.7µM (no result: CtBP-E1A blk)
O=C(O)Cn1c(P(=O)(O)c2ccccc2)nc2ccccc21	JMJD2A Tudor 35.5µM, BAZ2B inh inconclusive, G9a inh 31.6µM
Cc1cc(C)nc(/N=C2\NC(=O)CC(C(=O)O)N2c2ccc(C)c(C)c2)n1 (stereo not drawn)	JMJD2A Tudor 12.6µM
C=CCn1c(=O)c2c(nc(-c3ccc(S(=O)(=O)O)cc3)n2C)n(C)c1=O	JMJD2A Tudor inconclusive, G9a inh 12µM (no result: BAZ2B inh)
CC(C)CC(c1nnnn1C(C)C)N1CCN(C(=O)c2ccco2)CC1 (stereo not drawn)	none
Cc1cc(C)c(C(=O)N2CCCC(Nc3ccc(F)cc3)C2)o1 (stereo not drawn)	BAZ2B inh inconclusive, G9a inh 79.4µM
Cc1[nH]c2ccccc2c1C(c1ccccn1)N1CCCC1 (stereo not drawn)	G9a inh 44.7µM
CSc1ccccc1C(=O)OCC(=O)N1CCCCCC1	none (no result: BAZ2B inh, G9a inh)
Oc1ccc(/C=N/N2CCOCC2)c(O)c1O	JMJD2A Tudor 22.4µM, G9a inh 3.98µM (no result: BAZ2B inh)
Clc1nc(Cl)nc(NCCC2=CCCCC2)n1	JMJD2A Tudor 89µM, BAZ2B inh 56µM, G9a inh inconclusive
O=C(Nc1nc2c(F)cc(F)cc2s1)C1CCN(C(=O)c2ccc(F)cc2)CC1	G9a inh 44.7µM
CCOC(=O)c1csc(N/N=C2\CCCc3ccccc32)n1	JMJD2A Tudor inconclusive, BAZ2B inh inconclusive, G9a inh 25µM (no result: CtBP-E1A blk)
Cc1cc(C)nc(NS(=O)(=O)c2ccc(NC(=O)c3cc(-c4ccccc4)nc4ccccc34)cc2)n1	G9a inh inconclusive
CCCC(=O)NC(c1ccc(OC)cc1)c1c(O)ccc2ccccc12 (stereo not drawn)	none
Cc1c(CN2CCC(CO)(CCOc3ccccc3)CC2)[nH]c2c(Cl)cccc12	BAZ2B inh inconclusive, G9a inh 50µM
Cc1ccn2c(=O)cc(CSc3nnc(NC(=O)c4ccccc4Cl)s3)nc2c1	none (no result: CtBP-E1A blk, Six1-Eya2 inh)
COc1cc(-c2nn3c(-c4cc(-c5ccccc5)n[nH]4)nnc3s2)cc(OC)c1OC	none (no result: BAZ2B inh, CtBP-E1A blk, Six1-Eya2 inh, G9a inh)
CC(C)c1ccc(/C=C2\SC(=S)N(CCC(=O)N3CCCCC3CCO)C2=O)cc1 (stereo not drawn)	JMJD2A Tudor 13µM, BAZ2B inh inconclusive, G9a inh 45µM (no result: CtBP-E1A blk)
CC1(C)CC(=O)C(CC(=O)NC(=O)NCc2ccccc2)=C(O)C1	none
COc1ccccc1N(C)S(=O)(=O)c1ccc(C(=O)N(CC(N)=O)C(C)C)cc1	BAZ2B inh 89µM
COCCn1c(SCC(=O)Nc2ccc3c(c2)OCCO3)nnc1C(C)C	none
N#C/C(=C\c1ccc(OCc2ccc(F)cc2)cc1)C(=O)Nc1cccc(C(=O)O)c1	BAZ2B inh 79µM
O=C(CCN1C(=O)C2CC=C(Cl)CC2C1=O)NCc1ccco1 (stereo not drawn)	none
COc1ccc(/C=C(\C#N)C(=O)NCc2ccccc2)cc1O	none
CCN(CC)c1ccc(C(=C2C=CC(=[N+](CC)CC)C=C2)c2ccc(N(CC)CC)cc2)cc1	JMJD2A Tudor 1.3µM, CtBP-E1A blk -90, Six1-Eya2 inh -78, HP1b chromo inh 2.8µM (no result: BAZ2B inh, G9a inh)
CCOC(=O)c1c(C)sc(-c2c(-c3ccc(OC)c(F)c3)[nH]c3c2c(=O)[nH]c(=O)n3C)c1O	none (no result: CtBP-E1A blk, Six1-Eya2 inh)
